Source: PubChem BioAssay (Tox21)
Active and inactive are the calls of the source. Unless noted, calls come from the whole dose curve; as a rule, active = well fitted curve in the direction sought with a large enough effect in the repeat runs; inconclusive = weak or mixed curves; inactive = no such curve, though single readings can be large; an effect the other way counts as inactive or inconclusive.

Legend:
[1] = qHTS assay to identify small molecule antagonists of the glucocorticoid receptor (GR) signaling pathway - cell viability counter screen (AID 720693); conditions: GR-bla HeLa viability, CellTiter-Glo luminescence, 18 h, with 5 nM dexamethasone present; series mostly up to 58.5 µM; note: nearly all actives have a fitted effect of over 55% in size
[2] = qHTS assay for identifying genotoxic compounds that show differential cytotoxicity against isogenic chicken DT40 cell lines with known DNA damage response pathways - wild type cell line (AID 743012); conditions: DT40 wild type chicken cells viability, CellTiter-Glo, 40 h; series mostly up to 68.4 µM; note: nearly all actives have a fitted effect of over 60% in size
Method in brief: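 Wild type DT40, 300 cells/well, ~0.5 h settle at 37 C/5% CO2; compounds in DMSO added by pintool; 40 h at 37 C/5% CO2; CellTiter-Glo, 30 min RT; luminescence.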

[3] = qHTS assay to identify small molecule antagonists of the androgen receptor (AR) signaling pathway - cell viability counter screen (AID 743033; note: nearly all actives have a fitted effect of over 45% in size); conditions: AR-bla HEK293 viability, CellTiter-Glo luminescence, 16 h; series mostly up to 58.5 µM
[4] = qHTS assay to identify small molecule antagonists of the androgen receptor (AR) signaling pathway using the MDA cell line - cell viability counter screen (AID 743041; note: nearly all actives have a fitted effect of over 45% in size); conditions: MDA-kb2 viability, CellTiter-Fluor, 16 h, cells co-treated with R1881 androgen agonist; series mostly up to 70.3 µM
Method in brief: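 MDA-kb2 AR-luc human breast carcinoma cells (MMTV-luciferase, AR/GR responsive) were treated with compounds plus R1881 agonist for 16 h at 37 °C. Viability was read as CellTiter-Fluor fluorescence in the same wells as the reporter assay.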

[5] = qHTS assay to identify small molecule antagonists of the thyroid receptor (TR) signaling pathway (AID 743065); conditions: GH3.TRE-Luc, T3-stimulated luciferase inhibition, 23.5 h; series mostly up to 70.3 µM; note: nearly all actives have a fitted effect of over 55% in size; note: potency is the fitted concentration of half-maximal effect
Method in brief: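 GH3.TRE-Luc rat pituitary cells carrying two TR response elements driving luciferase were plated for 4 h, given compound plus 1 nM T3 (final), and incubated 23.5 h at 37 C. ONE-Glo luminescence measured reporter inhibition; CellTiter-Fluor fluorescence tracked cytotoxicity.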

[6] = system: thyroid hormone receptor (rat, GH3 cells); experiment: qHTS assay to identify small molecule agonists of the thyroid receptor (TR) signaling pathway (AID 743066; calls by dose curve); conditions: GH3.TRE-Luc cells, TR agonist luciferase, 24 h; series mostly up to 83.9 µM
[7] = target: Estrogen receptor (Homo sapiens) (UniProt P03372); experiment: qHTS assay to identify small molecule antagonists of the estrogen receptor alpha (ER-alpha) signaling pathway (AID 743069; active = well fitted curve in the direction sought with a large enough effect in the signal ratio in the repeat runs, not every such curve was filed as active; inconclusive = weak or mixed curves, or effect the other way; inactive = no such curve, though single readings can be large or run the other way; the % refers to the signal ratio); conditions: HEK293 ER-alpha-UAS-bla, beta-lactamase ratio, antagonist mode; series mostly up to 69.4 µM
Estrogen receptor (Homo sapiens), sequence (P03372 whole entry, looked up): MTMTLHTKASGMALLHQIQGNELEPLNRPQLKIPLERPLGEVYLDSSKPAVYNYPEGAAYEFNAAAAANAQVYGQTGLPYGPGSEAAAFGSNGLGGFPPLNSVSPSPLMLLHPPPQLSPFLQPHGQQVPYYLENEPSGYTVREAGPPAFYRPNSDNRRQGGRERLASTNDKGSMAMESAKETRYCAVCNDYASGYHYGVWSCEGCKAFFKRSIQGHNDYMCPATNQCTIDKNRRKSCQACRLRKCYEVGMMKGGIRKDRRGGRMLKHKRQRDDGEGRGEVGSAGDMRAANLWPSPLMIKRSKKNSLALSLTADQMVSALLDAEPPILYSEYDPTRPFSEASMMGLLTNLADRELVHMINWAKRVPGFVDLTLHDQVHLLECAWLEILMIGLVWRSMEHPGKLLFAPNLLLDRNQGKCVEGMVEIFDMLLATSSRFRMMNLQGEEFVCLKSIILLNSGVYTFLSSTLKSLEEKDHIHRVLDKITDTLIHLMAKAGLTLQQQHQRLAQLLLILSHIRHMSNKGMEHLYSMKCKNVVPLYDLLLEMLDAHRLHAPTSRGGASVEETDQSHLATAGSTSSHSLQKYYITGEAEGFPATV
Method in brief: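 HEK293 cells stably carrying an ER-alpha-UAS-bla beta-lactamase reporter were pre-cultured overnight in 2% charcoal-stripped FBS medium. Test compounds in DMSO were added together with 17beta-estradiol for 18 hr at 37C. Read-out was fluorescence after 2 hr with LiveBLAzer B/G FRET substrate at room temperature.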

[8] = qHTS assay to identify small molecule antagonists of the estrogen receptor alpha (ER-alpha) signaling pathway - cell viability counter screen (AID 743074; calls by dose curve; note: nearly all actives have a fitted effect of over 45% in size); conditions: ERalpha-bla HEK293 viability, CellTiter-Glo luminescence, 18 h; series mostly up to 69.4 µM
[9] = target: Estrogen receptor (Homo sapiens) (UniProt P03372); experiment: qHTS assay to identify small molecule agonists of the estrogen receptor alpha (ER-alpha) signaling pathway (AID 743075; calls by dose curve; note: potency is the fitted concentration of half-maximal effect); conditions: HEK293 ER-alpha-UAS-bla, beta-lactamase FRET ratio, 18 h; series mostly up to 70.1 µM
[10] = target: Estrogen receptor (Homo sapiens) (UniProt P03372); experiment: qHTS assay to identify small molecule agonists of the estrogen receptor alpha (ER-alpha) signaling pathway using the BG1 cell line (AID 743079); conditions: BG1Luc4E2 cells, ERE-luciferase agonist, 22 h; series mostly up to 70.3 µM; note: nearly all actives have a fitted effect of over 20% in size; note: potency is the fitted concentration of half-maximal effect
[11] = qHTS assay to identify small molecule antagonists of the estrogen receptor alpha (ER-alpha) signaling pathway using the BG1 cell line - cell viability counter screen (AID 743081); conditions: BG1Luc4E2 viability, CellTiter-Fluor, 22 h; series mostly up to 70.3 µM;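 note: compound given together with 17beta-estradiol as the ER stimulus; nearly all actives have a fitted effect of over 45% in size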
[12] = target: Aromatase (Homo sapiens) (UniProt P11511); experiment: qHTS assay to identify aromatase inhibitors (AID 743083); conditions: MCF-7 aro ERE, testosterone-driven ERE luciferase, 24 h; series mostly up to 70.3 µM; note: nearly all actives have a fitted effect of over 55% in size
Aromatase (Homo sapiens), sequence (P11511 whole entry, looked up): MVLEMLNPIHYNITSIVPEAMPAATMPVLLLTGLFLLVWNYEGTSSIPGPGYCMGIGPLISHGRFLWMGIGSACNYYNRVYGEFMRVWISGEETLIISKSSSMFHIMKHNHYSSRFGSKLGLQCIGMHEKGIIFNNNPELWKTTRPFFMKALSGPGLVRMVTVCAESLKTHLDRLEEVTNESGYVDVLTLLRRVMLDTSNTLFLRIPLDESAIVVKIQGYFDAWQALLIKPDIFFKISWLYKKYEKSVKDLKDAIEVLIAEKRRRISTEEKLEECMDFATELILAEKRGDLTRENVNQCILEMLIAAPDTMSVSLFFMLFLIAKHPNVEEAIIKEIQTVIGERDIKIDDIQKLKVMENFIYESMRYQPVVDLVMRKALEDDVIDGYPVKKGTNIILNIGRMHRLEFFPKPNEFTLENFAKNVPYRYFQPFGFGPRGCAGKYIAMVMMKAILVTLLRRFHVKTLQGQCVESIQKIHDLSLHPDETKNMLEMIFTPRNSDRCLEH

[13] = target: Androgen receptor (Homo sapiens) (UniProt P10275); experiment: qHTS assay to identify small molecule agonists of the androgen receptor (AR) signaling pathway using the MDA cell line (AID 743040; note: nearly all actives have a fitted effect of over 20% in size; note: potency is the fitted concentration of half-maximal effect); conditions: MDA-kb2 AR-luc cells, MMTV luciferase, 16 h; series mostly up to 70.3 µM
Androgen receptor (Homo sapiens), sequence (P10275 whole entry, looked up): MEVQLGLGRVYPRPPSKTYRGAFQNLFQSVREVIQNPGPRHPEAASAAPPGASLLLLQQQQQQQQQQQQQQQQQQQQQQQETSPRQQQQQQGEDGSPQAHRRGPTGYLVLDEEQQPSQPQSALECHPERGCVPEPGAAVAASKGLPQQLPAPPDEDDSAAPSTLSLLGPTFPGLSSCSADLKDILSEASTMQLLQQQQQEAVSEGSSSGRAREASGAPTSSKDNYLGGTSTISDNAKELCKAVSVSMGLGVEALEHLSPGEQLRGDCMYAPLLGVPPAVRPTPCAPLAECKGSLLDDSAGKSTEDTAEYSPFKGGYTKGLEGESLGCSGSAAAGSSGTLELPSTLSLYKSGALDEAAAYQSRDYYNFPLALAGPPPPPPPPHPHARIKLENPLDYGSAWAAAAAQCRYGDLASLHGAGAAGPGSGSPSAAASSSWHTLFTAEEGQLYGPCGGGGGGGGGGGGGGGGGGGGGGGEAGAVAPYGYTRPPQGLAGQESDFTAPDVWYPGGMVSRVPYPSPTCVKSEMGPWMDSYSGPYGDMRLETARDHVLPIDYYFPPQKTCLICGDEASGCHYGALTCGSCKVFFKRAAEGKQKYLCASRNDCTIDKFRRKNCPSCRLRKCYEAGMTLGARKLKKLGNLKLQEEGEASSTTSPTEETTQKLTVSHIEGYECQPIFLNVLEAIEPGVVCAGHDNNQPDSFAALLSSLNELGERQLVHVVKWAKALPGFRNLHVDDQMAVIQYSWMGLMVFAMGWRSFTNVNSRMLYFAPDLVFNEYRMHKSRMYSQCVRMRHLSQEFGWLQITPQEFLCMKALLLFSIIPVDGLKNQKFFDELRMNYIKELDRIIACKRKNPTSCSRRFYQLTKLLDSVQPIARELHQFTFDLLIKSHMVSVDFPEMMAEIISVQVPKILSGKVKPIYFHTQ
Method in brief: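 MDA-kb2 breast carcinoma cells stably carrying an MMTV-driven luciferase reporter (AR- and GR-responsive) were seeded and held 5 h at 37C, 0% CO2, then exposed to compounds in DMSO for 16 h. Luminescence was read 30 min after ONE-Glo addition.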

[14] = target: Androgen receptor (Homo sapiens) (UniProt P10275); experiment: qHTS assay to identify small molecule antagonists of the androgen receptor (AR) signaling pathway using the MDA cell line (AID 743042; note: nearly all actives have a fitted effect of over 55% in size); conditions: MDA-kb2 AR-luc, MMTV luciferase, R1881 antagonist, 16 h; series mostly up to 70.3 µM
Method in brief: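 MDA-kb2 cells (human breast carcinoma, stably carrying an MMTV-luciferase reporter responsive to AR and GR) were plated at 3,000 cells/well and preincubated 5 hr at 37C, then given compound plus R1881 agonist for 16 h. ONE-Glo luminescence was read.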

[15] = qHTS assay for identifying genotoxic compounds that show differential cytotoxicity against isogenic chicken DT40 cell lines with known DNA damage response pathways - Rev3 mutant cell line (AID 743014); conditions: chicken DT40 Rev3-/- viability, CellTiter-Glo, 40 h; series mostly up to 68.4 µM; note: nearly all actives have a fitted effect of over 55% in size; note: potency is the fitted concentration of half-maximal effect
[16] = qHTS assay for identifying genotoxic compounds that show differential cytotoxicity against isogenic chicken DT40 cell lines with known DNA damage response pathways - Rad54/Ku70 mutant cell line (AID 743015); conditions: DT40 Rad54/Ku70 mutant viability, CellTiter-Glo, 40 h; series mostly up to 66.8 µM; note: nearly all actives have a fitted effect of over 60% in size; note: potency is the fitted concentration of half-maximal effect
[17] = qHTS assay to identify small molecule antagonists of the thyroid receptor (TR) signaling pathway - cell viability counter screen (AID 743064); conditions: GH3.TRE-Luc viability, CellTiter-Fluor, 24 h; series mostly up to 70.3 µM; note: nearly all actives have a fitted effect of over 50% in size
Method in brief: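 Counter screen for cytotoxicity: compound plus T3 (1 nM final) on GH3.TRE-Luc cells, 23.5 h at 37 °C, then fluorescence viability readout with CellTiter-Fluor.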

[18] = target: Androgen receptor (Homo sapiens) (UniProt P10275); experiment: qHTS assay to identify small molecule antagonists of the androgen receptor (AR) signaling pathway (AID 743035; active = well fitted inhibition curve with a large enough effect in the signal ratio in the repeat runs, not every such curve was filed as active; inconclusive = weak or mixed curves, or effect the other way; inactive = no such curve, though single readings can be large or run the other way; the % refers to the signal ratio); conditions: HEK293 AR-UAS-bla, R1881-stimulated, beta-lactamase FRET, 16 h; series mostly up to 58.5 µM
Method in brief: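 Fluorescence from a beta-lactamase FRET substrate (LiveBLAzer B/G, 2 h, room temperature) measured inhibition of R1881-stimulated signaling in GeneBLAzer AR-UAS-bla HEK293 cells exposed to compound for 16 h at 37C.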

[19] = target: Androgen receptor (Homo sapiens) (UniProt P10275); experiment: qHTS assay to identify small molecule agonists of the androgen receptor (AR) signaling pathway (AID 743036; active = well fitted activation curve with a large enough effect in the signal ratio in the repeat runs, with a control signal flat, not every such curve was filed as active; inconclusive = weak or mixed curves, or effect the other way; inactive = no such curve, though single readings can be large or run the other way; the % refers to the signal ratio); conditions: HEK293 AR-UAS-bla GripTite, beta-lactamase FRET ratio, 16 h; series mostly up to 62.4 µM
Method in brief: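 In this Tox21 qHTS, 2,000 HEK293 AR-bla cells per well were incubated with compounds for 16 h at 37C and 5% CO2. Fluorescence intensity was recorded 2 h after adding LiveBLAzer B/G FRET substrate at room temperature.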

[20] = qHTS assay to identify small molecule antagonists of the estrogen receptor alpha (ER-alpha) signaling pathway using the BG1 cell line (AID 743080; calls by dose curve;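 note: BG1 cells stimulated with 17beta-estradiol alongside compound; nearly all actives have a fitted effect of over 25% in size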); conditions: BG1Luc4E2 ERE-luciferase antagonist mode, luminescence; series mostly up to 70.3 µM
Method in brief: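 After 5 days in phenol-red-free 10% charcoal-stripped FBS medium, BG1-Luc-4E2 cells were seeded, left 24 h at 37 C, co-treated with compounds and 17beta-estradiol for 21.5 h, then assayed for viability and luciferase.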
% is set by controls: 0 for no effect and ±100 for the full control effect.

NCCN1CCNC1=O
inactive: outcome [1] | Potency [2] | outcome [3] | Potency [4] | Potency [5] | Potency [6] | Potency [7] | outcome [8] | Potency [9] | Potency [10] | outcome [11] | Potency [12]

Cc1nc(-c2ccc(OCC(C)C)c(C#N)c2)sc1C(=O)O
active: Potency [13] 1.19 µM | Potency [5] 13.3 µM
inactive: outcome [1] | Potency [2] | outcome [3] | Potency [4] | outcome [14] | Potency [6] | Potency [9] | outcome [11] | Potency [12]

COc1nc(C)nc(N)n1
inactive: outcome [1] | Potency [15] | Potency [16] | outcome [3] | Potency [4] | Potency [17] | Potency [5] | Potency [6] | Potency [7] | outcome [8] | Potency [9] | outcome [11] | Potency [12]

Cn1ccc2cc3c(cc21)CCN3C(=O)Nc1cccnc1
inactive: outcome [1] | outcome [3] | Potency [4] | Potency [5] | Potency [6] | outcome [8] | outcome [11] | Potency [12]
active: Potency [15] 13.3 µM | Potency [16] 26.6 µM | Potency [10] 5.31 µM

N#CCc1ccccc1[N+](=O)[O-]
inactive: Potency [2] | Potency [15] | Potency [16] | outcome [3] | Potency [4] | Potency [17] | Potency [5] | Potency [6] | outcome [8] | outcome [11] | Potency [12]

C=CC(=O)N1CCOCC1
inactive: outcome [1] | Potency [15] | outcome [3] | Potency [4] | Potency [5] | Potency [6] | outcome [8] | outcome [11] | Potency [12]

Oc1ccc2c(c1)OC[C@@H](N1CCC(O)(c3ccc(F)cc3)CC1)[C@H]2O
active: Potency [10] 9.44 µM
inactive: outcome [1] | outcome [3] | Potency [4] | Potency [17] | Potency [5] | outcome [8] | Potency [9] | outcome [11] | Potency [12]

CC1=CCC2C(C1)C2(C)C (stereo not given)
inactive: outcome [1] | outcome [3] | Potency [18] | outcome [19] | Potency [13] | Potency [4] | outcome [14] | Potency [17] | Potency [5] | Potency [6] | Potency [7] | outcome [8] | Potency [9] | Potency [10] | Potency [20] | outcome [11] | Potency [12]

CC(C)COC(=O)C(C)C
inactive: outcome [1] | Potency [15] | Potency [16] | outcome [3] | Potency [4] | Potency [17] | Potency [5] | Potency [6] | Potency [7] | outcome [8] | Potency [9] | Potency [10] | Potency [20] | outcome [11] | Potency [12]

FC(F)(F)C(F)(F)C(F)(F)C(F)(F)C(F)(F)C(F)(F)C(F)(F)C(F)(F)C(F)(F)C(F)(F)F
inactive: viability change, negative = cytotoxic [1] -1.03% [at 7.04 µM] | activity, negative = cytotoxicity [15] -1.46% [at 8.53 µM] | activity change, negative = cytotoxicity [16] 4.69% [at 8.55 µM] | activity change, negative = cytotoxicity [3] 0.133% [at 7.04 µM] | viability change, negative = cytotoxic [4] 6.81% [at 8.47 µM] | activity change, negative = cytotoxic [17] 12.8% [at 8.44 µM] | activity, negative = inhibition [5] 5.14% [at 8.44 µM] | activation [6] 0.424% [at 8.08 µM] | activity, negative = cytotoxicity [8] -10% [at 6.72 µM] | activity change, negative = cytotoxicity [11] 7.45% [at 8.47 µM] | activity, negative = inhibition [12] 1.74% [at 8.47 µM]

CC1CCN(CCCC(=O)c2ccc(F)cc2)CC1
active: Potency [16] 7.5 µM
inactive: outcome [1] | outcome [3] | Potency [17] | Potency [5] | Potency [6] | Potency [7] | outcome [8] | Potency [9] | Potency [10] | Potency [20] | outcome [11] | Potency [12]

NC(=O)CCCCC1CCSS1 (stereo not given)
inactive: Potency [2] | Potency [15] | Potency [16] | outcome [3] | Potency [4] | Potency [17] | Potency [5] | Potency [6] | outcome [8] | Potency [20] | outcome [11] | Potency [12]
active: Potency [9] 0.239 µM [inconclusive] | Potency [10] 0.0266 µM

NC(=O)Nc1nc2ccccc2[nH]1
inactive: Potency [2] | Potency [15] | Potency [16] | outcome [3] | Potency [4] | Potency [17] | Potency [5] | Potency [6] | Potency [7] | outcome [8] | Potency [9] | Potency [10] | Potency [20] | outcome [11] | Potency [12]

CC(C)N1C(=O)c2ccccc2C1=O
inactive: Potency [2] | Potency [15] | Potency [16] | outcome [3] | Potency [4] | Potency [17] | Potency [5] | Potency [6] | Potency [7] | outcome [8] | Potency [9] | Potency [10] | outcome [11] | Potency [12]

C#CC(O)CCCCC (stereo not given)
inactive: outcome [1] | Potency [15] | Potency [16] | outcome [3] | Potency [4] | Potency [17] | Potency [5] | Potency [6] | outcome [8] | outcome [11] | Potency [12]

CCOC(=O)Nc1ccc2c(c1)N(C(=O)CCN1CCOCC1)c1ccccc1S2
inactive: Potency [2] | Potency [15] | Potency [16] | outcome [3] | Potency [18] | outcome [19] | Potency [4] | outcome [14] | Potency [5] | Potency [6] | Potency [7] | outcome [8] | Potency [9] | Potency [10] | Potency [20] | outcome [11] | Potency [12]
active: Potency [13] 12.7 µM
